“And” between values parts separate entries of the source, which are not always exact repeats. Equal values may be shown once. Inconclusive results are not listed. The source holds several records for some structures; these can differ, active in one and inactive in another. The source made the active and inactive calls. Rule for the calls: active = hit-call score of the fitted dose curve at least 0.9, where 1 is the maximum; inconclusive = response in the unintended direction; inactive = score below 0.9.
What was measured:
[1] = target: bovine Estrogen Receptor (ER), ESR1 (gene 407238) (UniProt P49884); assay: NVS_NR_bER: NovaScreen (NVS) Nuclear Receptor Binding Assay for bovine Estrogen Receptor (ER) (AID 2283345);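 note: actives lower the bound radioligand count which means they displace the ER ligand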
Summary of the method: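 Displacement of a radioligand from estrogen receptor in bovine uterine membrane preparations; scintillation signal taken at 18 hours, DMSO as baseline. Single-concentration duplicates (25 uM) preceded concentration-response follow-up of actives.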

[2] = target: Estrogen receptor (Homo sapiens) (UniProt P03372); assay: NVS_NR_hER: NovaScreen (NVS) Nuclear Receptor Binding Assay for human Estrogen Receptor (ER) (AID 2283348)
Summary of the method: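 Scintillation signal from bound radioligand was measured 18 hours after chemical addition to cell-free MCF7 protein extracts, with DMSO as baseline. Activity was scored as signal loss; compounds ran first at 25 uM in duplicate.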

[3] = target: Estrogen receptor (Homo sapiens) (UniProt P03372); assay: OT_ER_ERaERa_1440: Odyssey Thera (OT) 24-hour HEK293T Protein-Complementation Assay for Estrogen Receptor-alpha/-alpha Homodimer (AID 2283349);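 note: hits raise fluorescence above DMSO for agonists and antagonists alike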
Summary of the method: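 Protein-fragment complementation between two human ERα ligand-binding domains (aa 310-547) in stably transfected HEK293T cells was monitored after 24 h treatment, using fluorescence intensity relative to vehicle controls.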

[4] = target: Estrogen receptor (Homo sapiens) (UniProt P03372); assay: OT_ER_ERaERa_0480: Odyssey Thera (OT) 8-hour HEK293T Protein-Complementation Assay for Estrogen Receptor-alpha/-alpha Homodimer (AID 2283351);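 note: rise in fluorescence from reassembled reporter fragments on ERα LBD homodimer in nucleus or whole cell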
Summary of the method: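 HEK293T, stable ERα LBD (aa 310-547) PCA homodimer; 8 h compound exposure; fluorescence intensity, laser scanning cytometer; positive fitting direction, DMSO baseline.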

[5] = target: Estrogen receptor (Homo sapiens) + Estrogen receptor beta (Homo sapiens) (UniProt P03372+Q92731); assay: OT_ER_ERaERb_0480: Odyssey Thera (OT) 8-hour HEK293T Protein-Complementation Assay for Estrogen Receptor-alpha/-beta Heterodimer (AID 2283352)
Summary of the method: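 Increase in mean fluorescence intensity, measured by laser scanning plate cytometry, reported ER-alpha/ER-beta LBD complementation in HEK293T cells after 8 h chemical exposure. DMSO served as baseline; basal signal is low, punctate and cytoplasmic.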

NCBI gene 100848466 = assay: NVS_NR_bPR: NovaScreen (NVS) Nuclear Receptor Binding Assay for bovine Progextron Receptor (PR) (AID 2283343);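 for AC50: actives lower bound radioligand signal below DMSO meaning displacement of the label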
Summary of the method: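 Membranes from bovine uterus; radiolabelled ligand plus test chemical; 18 h; scintillation read-out. Activity = signal loss vs DMSO. Primary: 25 uM, duplicate; secondary: concentration series.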

[6] = target: human Constitutive Androstane Receptor (CAR), NR1I3 (gene 9970) (UniProt Q14994); assay: NVS_NR_hCAR_Antagonist: NovaScreen (NVS) Nuclear Receptor Binding Assay for human Constitutive Androstane Receptor Antagonism (CAR) (AID 2283344)
Summary of the method: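 Cell-free TR-FRET binding read 1 h after dosing, antagonist mode; loss of signal versus DMSO baseline. Primary screen in duplicate at a single 25 uM; actives retested in concentration series.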

[7] = tested on: guinea pig Histamine Receptor (H2), gene 100729734; assay: NVS_GPCR_gH2: NovaScreen (NVS) G Protein-Coupled Receptor Assay for guinea pig Histamine Receptor (H2) (AID 2283342)
Summary of the method: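 Radioligand displacement on guinea pig striatal membranes, 1 h after dosing, filter-based scintillation counting; loss of signal versus DMSO. Single-point screen at 25 uM in duplicate, then concentration-response up to 50 uM.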

[8] = target: chimpanzee Androgen Receptor (AR), AR (gene 747460) (UniProt O97775); assay: NVS_NR_cAR: NovaScreen (NVS) Nuclear Receptor Binding Assay for chimpanzee Androgen Receptor (AR) (AID 2283346);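 note: radioligand displacement from AR measured by scintillation counting in a cell-free assay; a loss of bound radioligand signal versus DMSO counts as binding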
Summary of the method: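 Cell-free competition binding with insect-cell (Sf9/Sf21) extracted chimpanzee AR; scintillation signal from lysate at 72 h. Screened in duplicate at 25 uM, then concentration-response for actives; fitting relative to DMSO.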

[9] = target: bovine Gamma-Aminobutyric Acid Type A Receptor Agonist (GABAR Agonist), GABRA1 (gene 780973) (UniProt P08219); assay: NVS_LGIC_bGABAR_Agonist: NovaScreen (NVS) Ligand-Gated Ion Channel Assay for bovine Gamma-Aminobutyric Acid Type A Receptor Agonist (GABAR Agonist) (AID 2283338)
Summary of the method: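 Radioligand binding to bovine cerebellar membranes in agonist format, read by filter-based scintillation counting after 1 h. Primary screen in duplicate at 25 uM, with actives followed in concentration series. Gain of signal versus DMSO.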

Chain of Estrogen receptor (Homo sapiens) (P03372 whole entry, looked up, the tested form may be a part): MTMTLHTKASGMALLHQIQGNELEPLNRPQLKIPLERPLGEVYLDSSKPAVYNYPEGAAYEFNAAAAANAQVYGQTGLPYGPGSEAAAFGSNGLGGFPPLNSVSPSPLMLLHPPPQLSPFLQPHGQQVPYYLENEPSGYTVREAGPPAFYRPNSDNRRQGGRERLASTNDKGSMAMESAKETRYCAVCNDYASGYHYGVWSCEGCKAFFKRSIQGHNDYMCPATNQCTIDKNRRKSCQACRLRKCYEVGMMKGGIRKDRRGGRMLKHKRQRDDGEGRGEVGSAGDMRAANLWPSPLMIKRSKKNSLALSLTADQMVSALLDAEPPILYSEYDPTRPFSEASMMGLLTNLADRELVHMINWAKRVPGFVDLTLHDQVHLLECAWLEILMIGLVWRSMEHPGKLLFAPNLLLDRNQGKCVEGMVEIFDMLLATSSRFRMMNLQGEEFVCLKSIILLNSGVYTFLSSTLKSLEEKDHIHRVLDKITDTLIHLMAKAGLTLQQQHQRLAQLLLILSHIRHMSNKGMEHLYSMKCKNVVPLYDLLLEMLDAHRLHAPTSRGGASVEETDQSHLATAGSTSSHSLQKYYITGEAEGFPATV
Chain of Estrogen receptor (Homo sapiens) + Estrogen receptor beta (Homo sapiens) (P03372 whole entry, looked up, the tested form may be a part): as above
Chain of Estrogen receptor (Homo sapiens) + Estrogen receptor beta (Homo sapiens) (Q92731 whole entry, looked up, the tested form may be a part): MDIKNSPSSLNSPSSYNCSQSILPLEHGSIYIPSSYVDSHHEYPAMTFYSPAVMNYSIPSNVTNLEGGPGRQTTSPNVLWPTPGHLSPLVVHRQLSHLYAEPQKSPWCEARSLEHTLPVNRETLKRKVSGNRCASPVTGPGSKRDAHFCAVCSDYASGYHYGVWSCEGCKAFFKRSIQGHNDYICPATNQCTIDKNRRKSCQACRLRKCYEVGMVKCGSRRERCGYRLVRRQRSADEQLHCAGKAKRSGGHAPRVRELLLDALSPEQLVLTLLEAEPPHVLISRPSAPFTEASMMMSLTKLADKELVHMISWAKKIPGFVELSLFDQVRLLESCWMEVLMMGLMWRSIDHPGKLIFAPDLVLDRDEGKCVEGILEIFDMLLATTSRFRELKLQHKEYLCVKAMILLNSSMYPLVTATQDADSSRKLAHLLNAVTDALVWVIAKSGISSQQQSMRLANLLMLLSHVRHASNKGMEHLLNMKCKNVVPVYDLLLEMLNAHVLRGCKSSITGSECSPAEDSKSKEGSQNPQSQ
Chain of chimpanzee Androgen Receptor (AR), AR (gene 747460) (O97775 whole entry, looked up): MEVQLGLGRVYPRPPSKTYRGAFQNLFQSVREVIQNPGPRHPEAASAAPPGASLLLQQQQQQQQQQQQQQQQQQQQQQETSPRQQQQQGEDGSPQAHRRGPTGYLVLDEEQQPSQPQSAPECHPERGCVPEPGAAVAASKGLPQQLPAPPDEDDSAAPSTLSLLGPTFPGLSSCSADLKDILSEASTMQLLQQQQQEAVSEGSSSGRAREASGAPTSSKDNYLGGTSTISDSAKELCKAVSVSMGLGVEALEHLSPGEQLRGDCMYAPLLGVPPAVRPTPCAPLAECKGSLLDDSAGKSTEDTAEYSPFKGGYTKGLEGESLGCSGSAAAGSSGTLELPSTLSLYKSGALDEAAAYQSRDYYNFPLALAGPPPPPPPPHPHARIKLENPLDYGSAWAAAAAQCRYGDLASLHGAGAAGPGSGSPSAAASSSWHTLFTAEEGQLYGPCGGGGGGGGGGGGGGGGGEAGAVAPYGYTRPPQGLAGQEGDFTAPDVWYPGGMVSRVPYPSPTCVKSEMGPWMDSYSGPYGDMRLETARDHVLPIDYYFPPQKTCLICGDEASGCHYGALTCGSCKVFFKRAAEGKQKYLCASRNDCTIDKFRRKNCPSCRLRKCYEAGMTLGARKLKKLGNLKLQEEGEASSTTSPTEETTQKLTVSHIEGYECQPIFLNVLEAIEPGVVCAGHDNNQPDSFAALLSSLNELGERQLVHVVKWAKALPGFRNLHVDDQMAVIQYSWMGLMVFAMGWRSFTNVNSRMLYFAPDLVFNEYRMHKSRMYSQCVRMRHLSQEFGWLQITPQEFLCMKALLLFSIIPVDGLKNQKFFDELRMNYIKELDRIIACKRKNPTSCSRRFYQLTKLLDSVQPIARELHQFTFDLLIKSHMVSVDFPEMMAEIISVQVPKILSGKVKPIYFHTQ
Chain of bovine Estrogen Receptor (ER), ESR1 (gene 407238) (P49884 whole entry, looked up): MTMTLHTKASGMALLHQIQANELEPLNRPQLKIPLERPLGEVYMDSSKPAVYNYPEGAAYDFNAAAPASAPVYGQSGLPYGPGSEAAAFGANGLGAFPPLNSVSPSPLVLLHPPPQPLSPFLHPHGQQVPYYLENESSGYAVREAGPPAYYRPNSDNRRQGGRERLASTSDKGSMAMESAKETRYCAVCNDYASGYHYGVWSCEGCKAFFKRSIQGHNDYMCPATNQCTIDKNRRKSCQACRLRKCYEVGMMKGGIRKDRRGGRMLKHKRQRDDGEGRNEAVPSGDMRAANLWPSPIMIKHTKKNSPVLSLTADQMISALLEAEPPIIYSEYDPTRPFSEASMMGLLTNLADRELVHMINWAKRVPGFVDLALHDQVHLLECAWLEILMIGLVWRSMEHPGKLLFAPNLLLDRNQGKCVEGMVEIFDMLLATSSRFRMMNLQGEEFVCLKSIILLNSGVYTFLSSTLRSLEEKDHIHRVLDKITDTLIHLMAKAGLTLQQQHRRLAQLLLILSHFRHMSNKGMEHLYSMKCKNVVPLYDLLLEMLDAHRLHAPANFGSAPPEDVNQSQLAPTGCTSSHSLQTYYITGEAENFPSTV
Chain of human Constitutive Androstane Receptor (CAR), NR1I3 (gene 9970) (Q14994 whole entry, looked up): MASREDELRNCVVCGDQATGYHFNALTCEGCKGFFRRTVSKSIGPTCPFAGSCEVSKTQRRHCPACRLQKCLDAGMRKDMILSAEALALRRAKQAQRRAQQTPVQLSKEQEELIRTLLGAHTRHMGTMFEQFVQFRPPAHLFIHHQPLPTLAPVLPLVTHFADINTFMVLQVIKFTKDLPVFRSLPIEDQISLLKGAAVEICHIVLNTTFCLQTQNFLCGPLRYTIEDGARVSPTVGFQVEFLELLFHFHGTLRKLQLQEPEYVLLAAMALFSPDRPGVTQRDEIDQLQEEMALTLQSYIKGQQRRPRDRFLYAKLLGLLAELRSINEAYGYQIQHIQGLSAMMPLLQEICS
Chain of bovine Gamma-Aminobutyric Acid Type A Receptor Agonist (GABAR Agonist), GABRA1 (gene 780973) (P08219 whole entry, looked up): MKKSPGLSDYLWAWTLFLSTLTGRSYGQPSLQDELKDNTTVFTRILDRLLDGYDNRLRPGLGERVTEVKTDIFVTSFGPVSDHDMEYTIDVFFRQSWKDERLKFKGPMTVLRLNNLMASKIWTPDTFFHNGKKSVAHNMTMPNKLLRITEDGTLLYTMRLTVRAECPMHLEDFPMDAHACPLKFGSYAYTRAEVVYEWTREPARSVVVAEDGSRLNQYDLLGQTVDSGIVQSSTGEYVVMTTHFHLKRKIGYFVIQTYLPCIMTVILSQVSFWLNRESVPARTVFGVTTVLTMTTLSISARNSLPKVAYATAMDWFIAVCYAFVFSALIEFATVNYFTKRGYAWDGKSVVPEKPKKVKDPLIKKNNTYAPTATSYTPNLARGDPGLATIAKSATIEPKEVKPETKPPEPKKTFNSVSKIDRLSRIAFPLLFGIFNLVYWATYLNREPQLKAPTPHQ

CCCCCCCCOC(=O)c1ccc(O)cc1
outcome [1]: inactive
AC50 [2]: 2.7 µM (active)
AC50 [3]: 32.8 µM (active)
AC50 [4]: 20.9 µM (active)
AC50 [5]: 10.1 µM (active)

CC(C)(C)c1ccc(S)cc1
AC50 [1]: 0.551 µM (active)
AC50 [2]: 0.283 µM (active)
outcome [3]: inactive
outcome [4]: inactive

CC(C)(CO)CO
outcome [1]: inactive
outcome [3]: inactive
outcome [5]: inactive

CN(C)CCC=C1c2ccccc2CCc2ccccc21
outcome [1]: inactive
outcome [2]: inactive

COc1ccccc1O
outcome [1]: inactive
outcome [2]: inactive
outcome [3]: inactive

Cc1cccc(O)c1
outcome [1]: inactive
outcome [2]: inactive
outcome [3]: inactive
outcome [4]: inactive
outcome [5]: inactive

CCOCC(C)O (stereo not given)
outcome [1]: inactive
outcome [2]: inactive
outcome [3]: inactive
outcome [5]: inactive

CCC(C)(C)C1CCC(=O)CC1
AC50 [1]: 4.52 µM (active)
AC50 [2]: 0.983 µM (active)
outcome [3]: inactive

C[C@]12CC[C@@H]3c4ccc(O)cc4CC[C@H]3[C@@H]1CC[C@@H]2O
AC50 (NCBI gene 100848466): 0.00898 µM (active)
outcome [6]: inactive

CC/C=C\CCOC(C)OCC (stereo not given)
outcome [1]: inactive
outcome [2]: inactive

CC(O)CN (stereo not given)
outcome [1]: inactive
outcome [2]: inactive
outcome [3]: inactive
outcome [4]: inactive
outcome [5]: inactive

O=C(c1ccc(OCCN2CCCCC2)cc1)c1c(-c2ccc(O)cc2)sc2cc(O)ccc12
AC50 [7]: 4.18 µM (active)
outcome (NCBI gene 100848466): inactive
AC50 [6]: 38.5 µM (active)
AC50 [8]: 25 µM (active)
outcome [8]: inactive

Cc1cc(O)c2c(c1)C(=O)c1cc(O)cc(O)c1C2=O
outcome [1]: inactive

CC(=O)OC(C)(C)C1CC=C(C)CC1 (stereo not given)
outcome [1]: inactive
outcome [3]: inactive
outcome [4]: inactive

CCCCCCCCCCCCOCCOS(=O)(=O)O
outcome [1]: inactive
AC50 [2]: 22.8 µM (active)
outcome [3]: inactive
outcome [4]: inactive

C=CC(=O)OCC(CO)(COC(=O)C=C)COC(=O)C=C
outcome [1]: inactive
outcome [2]: inactive

CC(=O)C1C(=O)C=C(C)OC1=O (stereo not given)
outcome [1]: inactive
outcome [2]: inactive
outcome [3]: inactive
outcome [5]: inactive

C#C[C@]1(O)CC[C@H]2[C@@H]3CCc4cc(O)ccc4[C@H]3CC[C@@]21C
AC50 (NCBI gene 100848466): 0.051 µM (active)
AC50 [8]: 966 nM (active) and 80.5 nM (active)

CCC(=O)OC(C)(C)C1CC=C(C)CC1 (stereo not given)
outcome [1]: inactive
outcome [2]: inactive
outcome [3]: inactive
outcome [5]: inactive

O=C(Nc1cccc(Cl)c1)OCC#CCCl
outcome [1]: inactive
outcome [2]: inactive

CCCCCCOc1ccc(O)cc1
outcome [1]: inactive
AC50 [2]: 12 µM (active)
AC50 [3]: 13.6 µM (active)
AC50 [5]: 12 µM (active)

CC/C=C\CCCCCCCCCCOC(C)=O
outcome [1]: inactive

CC1(C)CC(=O)CC(C)(C)N1
outcome [1]: inactive
outcome [8]: inactive

CCC(C)(C)c1cc(O)c(C(C)(C)CC)cc1O
outcome [1]: inactive
outcome [2]: inactive

C[C@H](CCC(=O)O)[C@H]1CC[C@H]2[C@@H]3CC[C@@H]4C[C@H](O)CC[C@]4(C)[C@H]3CC[C@]12C
outcome [1]: inactive

O=C1OC2(c3ccc(O)cc3Oc3cc(O)ccc32)c2ccccc21
AC50 [1]: 15.8 µM (active)
AC50 [8]: 13.5 µM (active)
outcome [8]: inactive
AC50 [2]: 9.78 µM (active)
outcome [2]: inactive
outcome [3]: inactive
outcome [4]: inactive

O=S1(=O)CC(Cl)(Cl)C(Cl)(Cl)C1
outcome [1]: inactive
AC50 [2]: 18.5 µM (active)

CC/C(=C(\c1ccccc1)c1ccc(OCCN(C)C)cc1)c1ccccc1
outcome [9]: inactive
AC50 [7]: 4.7 µM (active) and 1.19 µM (active)
AC50 [8]: 19.4 µM (active)
outcome [8]: inactive

CCCCCC(=O)O[C@]1(C(C)=O)CC[C@H]2[C@@H]3CCC4=CC(=O)CC[C@]4(C)[C@H]3CC[C@@]21C
outcome [1]: inactive
AC50 [8]: 1.12 µM (active)
outcome [3]: inactive
outcome [5]: inactive

CC(=O)CC(=O)N(C)C
outcome [1]: inactive
outcome [8]: inactive
outcome [2]: inactive
outcome [3]: inactive
outcome [4]: inactive
outcome [5]: inactive

CCCCCCCCCOS(=O)(=O)O
outcome [1]: inactive
AC50 [2]: 11.1 µM (active)
outcome [3]: inactive
outcome [4]: inactive
outcome [5]: inactive

CN1CCc2cccc3c2[C@H]1Cc1ccc(O)c(O)c1-3
AC50 [2]: 0.02 µM (active)
outcome [3]: inactive
outcome [4]: inactive

CCCCCCC(C)O (stereo not given)
AC50 [2]: 43.2 µM (active)
outcome [3]: inactive
outcome [4]: inactive
outcome [5]: inactive

NC(=O)c1cccnc1
outcome [3]: inactive

[O-]/[N+](=N\O)c1ccccc1
outcome [8]: inactive
outcome [3]: inactive

CCCC[N+](C)(CCCC)CCCC
outcome [3]: inactive

NNC(=O)OCc1ccccc1
outcome [2]: inactive

O=c1cc(-c2ccc(O)cc2)oc2cc(O)cc(O)c12
AC50 [8]: 12.9 µM (active)

CCCCCCCC(=O)N(C)C
outcome [3]: inactive

C=CCOCC(O)CO (stereo not given)
AC50 [8]: 1.33 µM (active)

CC12CCC(C1)C(C)(C)C2O (stereo not given)
outcome [2]: inactive
outcome [3]: inactive
outcome [5]: inactive

CCCc1ccc(O)cc1
outcome [8]: inactive
outcome [2]: inactive
outcome [3]: inactive
AC50 [4]: 63.7 µM (active)
AC50 [5]: 45.2 µM (active)

CC(C)CCCC(C)(C)O
outcome [8]: inactive
outcome [3]: inactive
outcome [4]: inactive

CCNC(=S)NCC
outcome [2]: inactive
outcome [3]: inactive
outcome [5]: inactive

CC(C)(C)c1cccc(O)c1
outcome [8]: inactive
outcome [2]: inactive
outcome [3]: inactive
AC50 [4]: 60.2 µM (active)

c1ccc(OCCOc2ccccc2)cc1
outcome [2]: inactive
outcome [3]: inactive
outcome [5]: inactive

N#CCCCC(C#N)CCC#N (stereo not given)
outcome [8]: inactive

CCCCCC1C(=O)CCC1CC(=O)OC (stereo not given)
AC50 [8]: 17.7 µM (active)
outcome [3]: inactive
outcome [4]: inactive

Nc1cc([N+](=O)[O-])ccc1C(=O)O
outcome [2]: inactive

OC[C@@H](O)[C@H](O)[C@@H](O)[C@@H](O)CO
outcome [8]: inactive
outcome [3]: inactive
outcome [4]: inactive

CCc1cccc(O)c1
outcome [2]: inactive
outcome [3]: inactive
outcome [5]: inactive
